In experiment [1] the test system is Epidermal growth factor receptor (Homo sapiens), P00533 [T790M]. The following applies: at 1 µM.
The test system of experiment [2] is Epidermal growth factor receptor (Homo sapiens), P00533 [L858R,T790M]. The following applies: at 0.1 µM.
The test system is the same in experiment [3]. Conditions: at 1 µM.
Experiment [4] concerns the target Ephrin type-A receptor 2 (Homo sapiens) (UniProt P29317). Conditions: at 0.1 µM.
Experiment [5] shares this target. The following applies: at 1 µM.
Experiment [6] has as its target T1, Ephrin type-A receptor 3 (Homo sapiens) (UniProt P29320).
T1 sequence (whole entry): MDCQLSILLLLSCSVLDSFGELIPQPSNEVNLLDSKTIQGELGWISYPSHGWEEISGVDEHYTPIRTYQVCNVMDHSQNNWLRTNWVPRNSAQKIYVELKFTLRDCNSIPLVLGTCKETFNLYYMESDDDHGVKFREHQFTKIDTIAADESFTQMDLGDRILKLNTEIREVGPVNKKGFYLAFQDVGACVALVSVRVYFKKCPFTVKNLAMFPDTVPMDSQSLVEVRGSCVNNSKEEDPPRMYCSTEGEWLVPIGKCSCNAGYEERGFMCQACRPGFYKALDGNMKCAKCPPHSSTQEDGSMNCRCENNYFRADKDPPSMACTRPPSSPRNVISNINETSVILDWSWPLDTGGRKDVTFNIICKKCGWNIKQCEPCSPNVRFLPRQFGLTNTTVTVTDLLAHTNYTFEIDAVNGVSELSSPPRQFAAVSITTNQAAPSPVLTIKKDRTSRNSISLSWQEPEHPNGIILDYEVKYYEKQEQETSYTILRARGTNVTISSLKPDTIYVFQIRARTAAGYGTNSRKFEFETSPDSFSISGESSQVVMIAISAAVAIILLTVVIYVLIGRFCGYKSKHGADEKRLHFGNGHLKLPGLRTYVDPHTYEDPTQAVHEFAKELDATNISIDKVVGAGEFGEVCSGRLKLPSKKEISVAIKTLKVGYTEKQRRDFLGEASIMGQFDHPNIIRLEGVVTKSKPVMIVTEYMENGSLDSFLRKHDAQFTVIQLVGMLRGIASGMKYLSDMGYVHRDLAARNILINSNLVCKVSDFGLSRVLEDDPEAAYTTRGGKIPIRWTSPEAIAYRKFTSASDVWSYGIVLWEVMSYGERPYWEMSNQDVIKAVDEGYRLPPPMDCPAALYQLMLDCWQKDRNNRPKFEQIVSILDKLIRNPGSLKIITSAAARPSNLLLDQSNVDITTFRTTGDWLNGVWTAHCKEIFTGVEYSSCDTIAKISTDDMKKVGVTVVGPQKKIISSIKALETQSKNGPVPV
The following applies: at 0.1 µM.

Experiment [7] has as its target T1, Ephrin type-A receptor 3 (Homo sapiens). The following applies: at 1 µM.
The target in experiment [8] is Ephrin type-A receptor 4 (Homo sapiens) (UniProt P54764). Conditions: at 0.1 µM.
For experiment [9] the target is unchanged. Conditions: at 1 µM.
The target of experiment [10] is T2, Ephrin type-B receptor 2 (Homo sapiens) (UniProt P29323).
T2 sequence (whole entry): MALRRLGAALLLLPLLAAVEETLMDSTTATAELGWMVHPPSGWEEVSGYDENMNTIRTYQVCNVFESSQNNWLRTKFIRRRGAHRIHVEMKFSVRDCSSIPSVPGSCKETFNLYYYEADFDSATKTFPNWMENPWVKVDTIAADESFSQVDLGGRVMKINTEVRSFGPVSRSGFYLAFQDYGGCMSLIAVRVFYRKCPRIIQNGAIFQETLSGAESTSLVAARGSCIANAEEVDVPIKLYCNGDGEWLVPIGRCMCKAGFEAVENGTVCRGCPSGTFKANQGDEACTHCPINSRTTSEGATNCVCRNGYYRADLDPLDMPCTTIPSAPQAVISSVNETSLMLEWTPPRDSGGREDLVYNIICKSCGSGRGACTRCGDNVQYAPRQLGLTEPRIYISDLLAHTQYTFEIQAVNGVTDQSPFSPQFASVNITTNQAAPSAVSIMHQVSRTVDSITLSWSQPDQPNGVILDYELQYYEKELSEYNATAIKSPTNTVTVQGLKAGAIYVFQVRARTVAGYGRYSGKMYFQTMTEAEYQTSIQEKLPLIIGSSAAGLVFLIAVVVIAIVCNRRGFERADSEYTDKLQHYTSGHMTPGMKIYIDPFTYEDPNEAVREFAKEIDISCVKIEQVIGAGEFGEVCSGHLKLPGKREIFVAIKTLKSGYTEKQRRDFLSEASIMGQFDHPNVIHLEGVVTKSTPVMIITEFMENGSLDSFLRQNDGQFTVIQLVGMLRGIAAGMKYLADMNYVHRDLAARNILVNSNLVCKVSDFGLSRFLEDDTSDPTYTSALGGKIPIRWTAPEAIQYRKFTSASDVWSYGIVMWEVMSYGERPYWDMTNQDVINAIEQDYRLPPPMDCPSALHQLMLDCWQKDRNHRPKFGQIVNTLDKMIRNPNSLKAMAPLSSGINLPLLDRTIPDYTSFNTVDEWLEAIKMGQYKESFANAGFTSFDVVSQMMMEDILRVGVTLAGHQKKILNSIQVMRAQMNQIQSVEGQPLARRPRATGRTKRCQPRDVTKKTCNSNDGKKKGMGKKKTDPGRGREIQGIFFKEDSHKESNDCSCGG
Conditions: at 0.1 µM.

Experiment [11] addresses T2, Ephrin type-B receptor 2 (Homo sapiens). Conditions: at 1 µM.
The target of experiment [12] is T3, Ephrin type-B receptor 3 (Homo sapiens) (UniProt P54753).
T3 sequence (whole entry): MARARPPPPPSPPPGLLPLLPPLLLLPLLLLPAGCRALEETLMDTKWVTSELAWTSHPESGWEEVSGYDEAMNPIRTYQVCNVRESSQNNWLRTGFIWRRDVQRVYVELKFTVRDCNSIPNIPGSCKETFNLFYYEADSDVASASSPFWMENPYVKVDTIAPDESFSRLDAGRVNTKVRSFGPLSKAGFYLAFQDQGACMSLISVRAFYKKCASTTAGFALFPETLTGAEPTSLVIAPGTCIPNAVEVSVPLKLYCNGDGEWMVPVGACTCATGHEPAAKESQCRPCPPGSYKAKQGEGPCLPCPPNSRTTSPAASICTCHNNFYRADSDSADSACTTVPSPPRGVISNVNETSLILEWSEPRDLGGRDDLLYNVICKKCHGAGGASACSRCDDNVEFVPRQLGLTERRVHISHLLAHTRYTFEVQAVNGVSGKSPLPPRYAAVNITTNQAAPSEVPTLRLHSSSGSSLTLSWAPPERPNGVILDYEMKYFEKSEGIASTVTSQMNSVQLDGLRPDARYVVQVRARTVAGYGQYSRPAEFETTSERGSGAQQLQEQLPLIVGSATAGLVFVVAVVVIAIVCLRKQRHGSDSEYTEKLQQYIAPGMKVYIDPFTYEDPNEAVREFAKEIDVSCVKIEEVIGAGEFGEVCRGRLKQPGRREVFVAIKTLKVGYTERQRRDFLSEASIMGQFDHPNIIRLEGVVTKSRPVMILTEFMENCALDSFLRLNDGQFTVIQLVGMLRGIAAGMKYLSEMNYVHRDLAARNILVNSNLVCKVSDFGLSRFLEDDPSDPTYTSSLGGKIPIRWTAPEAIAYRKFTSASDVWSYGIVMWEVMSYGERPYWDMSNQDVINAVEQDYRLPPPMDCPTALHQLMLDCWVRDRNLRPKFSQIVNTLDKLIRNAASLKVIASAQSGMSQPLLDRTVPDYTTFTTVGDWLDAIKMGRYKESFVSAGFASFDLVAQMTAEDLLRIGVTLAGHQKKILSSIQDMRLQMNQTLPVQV
The following applies: at 0.1 µM.

In experiment [13] the target is T3, Ephrin type-B receptor 3 (Homo sapiens). The following applies: at 1 µM.
Experiment [14] concerns the target T4, Ephrin type-B receptor 4 (Homo sapiens) (UniProt P54760).
T4 sequence (whole entry): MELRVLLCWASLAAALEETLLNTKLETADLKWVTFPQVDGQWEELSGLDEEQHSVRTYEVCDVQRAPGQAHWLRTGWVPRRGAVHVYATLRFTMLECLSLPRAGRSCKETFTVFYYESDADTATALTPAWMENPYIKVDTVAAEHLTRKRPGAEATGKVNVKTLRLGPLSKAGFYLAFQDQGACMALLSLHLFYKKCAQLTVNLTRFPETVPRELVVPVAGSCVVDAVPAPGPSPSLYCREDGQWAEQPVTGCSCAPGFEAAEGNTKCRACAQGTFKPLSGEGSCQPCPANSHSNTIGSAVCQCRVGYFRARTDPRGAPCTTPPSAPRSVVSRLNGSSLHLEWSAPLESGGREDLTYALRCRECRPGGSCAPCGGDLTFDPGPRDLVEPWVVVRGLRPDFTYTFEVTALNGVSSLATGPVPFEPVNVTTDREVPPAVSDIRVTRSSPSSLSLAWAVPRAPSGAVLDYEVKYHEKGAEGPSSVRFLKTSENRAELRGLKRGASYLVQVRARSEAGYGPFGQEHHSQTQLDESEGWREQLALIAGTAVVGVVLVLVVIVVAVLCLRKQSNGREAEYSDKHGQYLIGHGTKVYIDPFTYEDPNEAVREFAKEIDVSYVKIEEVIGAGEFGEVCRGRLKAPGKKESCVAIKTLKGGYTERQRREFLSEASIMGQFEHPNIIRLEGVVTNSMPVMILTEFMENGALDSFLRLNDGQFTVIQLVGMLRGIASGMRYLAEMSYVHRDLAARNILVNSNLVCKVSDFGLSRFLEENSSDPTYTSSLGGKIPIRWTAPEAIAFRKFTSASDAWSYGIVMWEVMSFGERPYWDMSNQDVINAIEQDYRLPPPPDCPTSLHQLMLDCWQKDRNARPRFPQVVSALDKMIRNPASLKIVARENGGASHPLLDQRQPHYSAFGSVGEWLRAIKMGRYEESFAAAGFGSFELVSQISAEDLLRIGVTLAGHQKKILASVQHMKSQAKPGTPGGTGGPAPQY
The following applies: at 0.1 µM.

In experiment [15] the target is T4, Ephrin type-B receptor 4 (Homo sapiens). The following applies: at 1 µM.
The target in experiment [16] is Receptor tyrosine-protein kinase erbB-2 (Homo sapiens) (UniProt P04626). The following applies: at 0.1 µM.
Experiment [17] has the same target. The following applies: at 1 µM.
In experiment [18] the target is Receptor tyrosine-protein kinase erbB-4 (Homo sapiens) (UniProt Q15303). Conditions: at 0.1 µM.
The target is the same in experiment [19]. The following applies: at 1 µM.
The target of experiment [20] is Tyrosine-protein kinase Fer (Homo sapiens) (UniProt P16591). Conditions: at 0.1 µM.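 Note: reported figures are averaged percent inhibition of FER.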

Ephrin type-A receptor 4 (Homo sapiens), sequence (P54764 whole entry): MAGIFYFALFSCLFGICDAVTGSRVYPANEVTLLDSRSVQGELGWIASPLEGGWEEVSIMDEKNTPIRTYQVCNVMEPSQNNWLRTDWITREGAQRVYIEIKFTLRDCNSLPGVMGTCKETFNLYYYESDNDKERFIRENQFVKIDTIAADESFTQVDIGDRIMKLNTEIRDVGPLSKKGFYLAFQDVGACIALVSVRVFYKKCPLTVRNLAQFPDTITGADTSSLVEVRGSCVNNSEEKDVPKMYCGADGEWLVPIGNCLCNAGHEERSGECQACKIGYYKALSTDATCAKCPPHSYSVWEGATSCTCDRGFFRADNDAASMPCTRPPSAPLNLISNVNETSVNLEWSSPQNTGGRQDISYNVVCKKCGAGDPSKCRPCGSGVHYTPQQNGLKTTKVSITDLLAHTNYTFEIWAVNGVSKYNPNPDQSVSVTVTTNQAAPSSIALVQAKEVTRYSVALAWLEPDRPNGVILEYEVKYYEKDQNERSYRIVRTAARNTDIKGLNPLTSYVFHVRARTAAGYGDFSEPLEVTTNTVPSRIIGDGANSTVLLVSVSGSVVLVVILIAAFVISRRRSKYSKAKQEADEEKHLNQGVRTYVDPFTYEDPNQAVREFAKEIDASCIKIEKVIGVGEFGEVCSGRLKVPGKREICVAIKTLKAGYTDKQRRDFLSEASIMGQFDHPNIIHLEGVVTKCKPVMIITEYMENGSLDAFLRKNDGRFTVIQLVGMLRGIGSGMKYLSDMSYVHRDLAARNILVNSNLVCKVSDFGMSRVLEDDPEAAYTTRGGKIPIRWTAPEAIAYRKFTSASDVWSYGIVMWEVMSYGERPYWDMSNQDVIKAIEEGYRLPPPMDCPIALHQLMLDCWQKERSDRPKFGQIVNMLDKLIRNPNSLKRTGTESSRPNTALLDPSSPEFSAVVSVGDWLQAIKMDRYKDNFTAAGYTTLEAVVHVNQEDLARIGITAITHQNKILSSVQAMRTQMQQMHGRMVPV
Receptor tyrosine-protein kinase erbB-2 (Homo sapiens), sequence (P04626 whole entry): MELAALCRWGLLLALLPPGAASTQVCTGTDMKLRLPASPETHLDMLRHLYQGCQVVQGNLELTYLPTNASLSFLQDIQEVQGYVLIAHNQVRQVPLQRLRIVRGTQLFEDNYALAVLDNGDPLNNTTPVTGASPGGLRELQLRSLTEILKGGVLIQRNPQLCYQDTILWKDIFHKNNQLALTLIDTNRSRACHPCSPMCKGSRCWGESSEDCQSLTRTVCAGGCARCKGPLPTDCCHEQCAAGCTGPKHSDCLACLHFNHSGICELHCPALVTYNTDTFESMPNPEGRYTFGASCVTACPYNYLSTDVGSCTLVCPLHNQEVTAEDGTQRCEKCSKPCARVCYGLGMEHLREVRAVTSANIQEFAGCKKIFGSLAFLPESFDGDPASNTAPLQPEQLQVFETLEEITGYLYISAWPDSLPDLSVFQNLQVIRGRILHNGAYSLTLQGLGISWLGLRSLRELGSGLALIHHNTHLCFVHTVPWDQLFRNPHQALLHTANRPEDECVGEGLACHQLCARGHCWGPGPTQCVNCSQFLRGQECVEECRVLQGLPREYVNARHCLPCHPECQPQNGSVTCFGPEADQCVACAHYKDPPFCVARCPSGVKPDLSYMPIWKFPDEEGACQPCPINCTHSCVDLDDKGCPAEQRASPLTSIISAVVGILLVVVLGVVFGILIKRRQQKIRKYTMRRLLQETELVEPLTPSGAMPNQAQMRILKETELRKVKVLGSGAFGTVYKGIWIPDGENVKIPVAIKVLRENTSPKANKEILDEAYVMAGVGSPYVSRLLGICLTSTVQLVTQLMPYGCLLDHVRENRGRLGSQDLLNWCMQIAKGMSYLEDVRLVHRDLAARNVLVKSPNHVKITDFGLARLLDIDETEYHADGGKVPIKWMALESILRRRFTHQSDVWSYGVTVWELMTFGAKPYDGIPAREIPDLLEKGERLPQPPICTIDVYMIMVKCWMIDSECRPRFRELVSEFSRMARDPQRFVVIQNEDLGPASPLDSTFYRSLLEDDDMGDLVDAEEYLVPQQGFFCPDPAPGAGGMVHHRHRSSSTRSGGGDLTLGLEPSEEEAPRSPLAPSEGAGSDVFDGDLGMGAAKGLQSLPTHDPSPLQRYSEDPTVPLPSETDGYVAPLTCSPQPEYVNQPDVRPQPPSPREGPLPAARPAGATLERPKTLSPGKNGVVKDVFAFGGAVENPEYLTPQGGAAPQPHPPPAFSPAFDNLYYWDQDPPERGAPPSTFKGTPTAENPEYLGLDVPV
Epidermal growth factor receptor (Homo sapiens), P00533 [T790M], sequence (P00533 whole entry T790M): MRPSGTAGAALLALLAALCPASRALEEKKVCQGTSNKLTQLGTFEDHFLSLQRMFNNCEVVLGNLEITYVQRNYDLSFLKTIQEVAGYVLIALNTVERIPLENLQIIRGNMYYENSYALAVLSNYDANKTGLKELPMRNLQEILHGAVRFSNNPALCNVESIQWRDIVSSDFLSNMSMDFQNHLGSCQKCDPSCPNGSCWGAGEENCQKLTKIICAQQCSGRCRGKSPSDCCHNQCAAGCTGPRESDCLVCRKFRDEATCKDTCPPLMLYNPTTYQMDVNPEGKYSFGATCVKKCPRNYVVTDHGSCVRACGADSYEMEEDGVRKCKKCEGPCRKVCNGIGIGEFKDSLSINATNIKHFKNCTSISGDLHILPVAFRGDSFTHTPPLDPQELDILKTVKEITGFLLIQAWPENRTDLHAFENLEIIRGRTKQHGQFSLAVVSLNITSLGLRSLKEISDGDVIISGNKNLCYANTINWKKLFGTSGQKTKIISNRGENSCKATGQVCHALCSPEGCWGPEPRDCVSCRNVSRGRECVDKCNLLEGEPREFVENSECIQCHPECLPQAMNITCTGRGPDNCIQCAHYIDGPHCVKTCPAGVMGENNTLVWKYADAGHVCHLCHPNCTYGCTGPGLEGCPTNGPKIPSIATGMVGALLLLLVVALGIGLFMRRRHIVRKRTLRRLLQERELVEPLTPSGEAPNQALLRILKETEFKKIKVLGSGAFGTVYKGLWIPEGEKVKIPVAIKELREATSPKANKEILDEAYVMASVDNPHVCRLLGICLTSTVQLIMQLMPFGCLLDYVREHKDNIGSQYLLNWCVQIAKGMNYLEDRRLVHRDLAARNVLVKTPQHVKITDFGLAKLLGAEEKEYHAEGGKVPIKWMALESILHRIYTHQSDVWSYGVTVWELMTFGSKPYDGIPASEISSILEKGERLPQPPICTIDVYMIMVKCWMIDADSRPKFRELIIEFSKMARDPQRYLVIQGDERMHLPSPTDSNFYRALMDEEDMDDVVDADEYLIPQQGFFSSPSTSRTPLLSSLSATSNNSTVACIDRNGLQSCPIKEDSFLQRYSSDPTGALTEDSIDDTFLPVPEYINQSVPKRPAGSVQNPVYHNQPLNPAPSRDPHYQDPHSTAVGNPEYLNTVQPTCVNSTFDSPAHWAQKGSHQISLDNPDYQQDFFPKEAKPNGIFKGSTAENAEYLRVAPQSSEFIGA
Epidermal growth factor receptor (Homo sapiens), P00533 [L858R,T790M], sequence (P00533 whole entry T790M/L858R, looked up): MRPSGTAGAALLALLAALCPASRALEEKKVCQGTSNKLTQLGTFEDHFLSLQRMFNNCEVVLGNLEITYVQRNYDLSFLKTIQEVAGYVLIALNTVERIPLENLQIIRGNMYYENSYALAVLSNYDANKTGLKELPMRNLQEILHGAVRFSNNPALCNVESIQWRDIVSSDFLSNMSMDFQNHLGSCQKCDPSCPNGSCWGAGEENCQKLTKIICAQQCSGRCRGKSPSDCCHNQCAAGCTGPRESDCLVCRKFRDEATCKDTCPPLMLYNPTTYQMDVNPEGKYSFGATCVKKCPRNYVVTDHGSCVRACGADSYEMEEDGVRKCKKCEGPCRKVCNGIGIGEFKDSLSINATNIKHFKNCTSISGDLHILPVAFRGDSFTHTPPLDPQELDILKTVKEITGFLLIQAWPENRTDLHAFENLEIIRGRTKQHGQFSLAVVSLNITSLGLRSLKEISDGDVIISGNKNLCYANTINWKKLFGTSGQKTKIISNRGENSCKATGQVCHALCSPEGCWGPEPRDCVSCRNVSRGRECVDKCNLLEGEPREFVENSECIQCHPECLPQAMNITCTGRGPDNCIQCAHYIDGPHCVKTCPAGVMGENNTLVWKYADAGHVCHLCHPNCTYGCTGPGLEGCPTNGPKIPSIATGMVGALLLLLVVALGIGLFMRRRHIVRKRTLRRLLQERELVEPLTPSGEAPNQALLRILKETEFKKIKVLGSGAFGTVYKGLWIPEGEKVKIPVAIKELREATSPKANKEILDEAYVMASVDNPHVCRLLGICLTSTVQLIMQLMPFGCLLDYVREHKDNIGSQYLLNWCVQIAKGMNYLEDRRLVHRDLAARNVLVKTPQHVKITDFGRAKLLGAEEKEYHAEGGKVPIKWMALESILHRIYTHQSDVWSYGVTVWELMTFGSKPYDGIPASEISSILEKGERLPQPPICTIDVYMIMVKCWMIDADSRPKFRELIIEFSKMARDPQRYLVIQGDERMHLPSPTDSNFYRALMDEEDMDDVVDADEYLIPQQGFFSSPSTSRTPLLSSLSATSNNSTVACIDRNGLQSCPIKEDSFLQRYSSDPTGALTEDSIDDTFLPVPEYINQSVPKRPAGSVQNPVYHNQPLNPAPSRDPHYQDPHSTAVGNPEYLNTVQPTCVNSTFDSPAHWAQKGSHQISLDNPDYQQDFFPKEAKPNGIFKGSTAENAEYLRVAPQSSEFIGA

A word on the inhibition: it is the relative decrease from the control value, in per cent. For `Cc1ccc2c(-c3ccnc(Nc4cccc(C(F)(F)F)c4)n3)c(-c3ccccc3)nn2n1`, the inhibition in experiment [1] was 57.7%; in [2] it was 35.2%; in experiment [3], 87.6%; in experiment [4] it was 0.69%; in experiment [5], 4.04%; in [6], 5.98%. Further, the inhibition in [7] was found to be 15.1%; in [8], 8.59%; in experiment [9] it was 33.9%; in [10], 17.6%; in [11], 51.7%; in experiment [12] it was 3.61%. In addition, the inhibition in experiment [13] stood at 9.16%; in [14], 7.62%; in [15], 46.4%; in experiment [16], 5.37%; in experiment [17], 37.7%; in experiment [18] it was 40.4%. In addition, the figures for the inhibition in experiment [19] and in experiment [20] were 79% and -8.28%, respectively.
In the case of `O=C1Nc2ccccc2/C1=C/Nc1ccc2[nH]c(=O)[nH]c2c1`, the inhibition in experiment [1] is 7.07%; in [2], 4.62%; in experiment [3] it was 3.05%; in experiment [4], 2.36%; in [5], 3.88%; in [6], 5.7%. Besides, the inhibition is 9.27% in experiment [7]; 12.9% in experiment [8]; 16.3% in experiment [9]; 15.9% in [10]; 20.6% in experiment [11]; 6.46% in experiment [12]. Further, the inhibition was found to be 5.55% in experiment [13]; 5.44% in experiment [14]; 5.98% in experiment [15]; 3.93% in [16]; 2.8% in experiment [17]; 9.76% in experiment [18]. Also, the inhibition was 15.3% in experiment [19] and 3.27% in [20].
For `COc1cc2ncnc(Nc3ccc(C)c(O)c3)c2cc1OC`, the inhibition in experiment [1] was 31.2%; in experiment [2], 3.9%; in experiment [3], 13.5%; in experiment [4], 2.35%; in [5], 10.6%; in experiment [6] it was 6.24%. Further, the inhibition in [7] was 16.7%; in experiment [8] it was 15.9%; in experiment [9], 49.9%; in experiment [10], 11.1%; in [11], 41.4%; in [12] it was 6.58%. In addition, the inhibition in experiment [13] amounted to 2.9%; in [14], 8.74%; in experiment [15], 36.9%; in experiment [16], 7.8%; in experiment [17], 26.3%; in [18], 31.7%. The inhibition was determined as 68.7% in experiment [19] and 4.24% in experiment [20].
As for `c1ccc(Nc2ncc(-c3ccccc3)o2)cc1`, the inhibition in [1] is 3.42%; in experiment [2], -0.6%; in [3] it was 3.56%; in experiment [4], 1.18%; in experiment [5] it was 0.47%; in [6], 3.55%. Further, the inhibition in experiment [7] came to 4.8%; in experiment [8] it was 7.56%; in experiment [9], 12.1%; in experiment [10], 7.58%; in experiment [11], 12.9%; in [12], 2.14%. In addition, the inhibition in [13] was 6.32%; in [14] it was 4.58%; in experiment [15] it was 5.49%; in experiment [16] it was 43.6%; in experiment [17], 8.36%; in experiment [18] it was 11%. Also, the inhibition in experiment [19] was 16%; in [20], 3.09%.

The values above are taken from ChEMBL document CHEMBL1961873, “Compounds: GSK PKIS; Assays: Nanosyn kinase panel” (2012).
